According to PMC7826789 (International Journal of Molecular Sciences, 2021):

Tests used:
Details in all cases: Compound Concentration (nM):1000
FGFR3 = system: FGFR3
FGFR4 = system: FGFR4
FGR = system: FGR
FLT1 = system: FLT1
FLT3(D835H) = system: FLT3(D835H)
FLT3(D835V) = system: FLT3(D835V)
FLT3(D835Y) = system: FLT3(D835Y)
FLT3(ITD) = system: FLT3(ITD)
FLT3(ITD,D835V) = system: FLT3(ITD,D835V)
FLT3(ITD,F691L) = system: FLT3(ITD,F691L)
FLT3(K663Q) = system: FLT3(K663Q)
FLT3(N841I) = system: FLT3(N841I)
FLT3(R834Q) = system: FLT3(R834Q)
FLT3-autoinhibited = system: FLT3-autoinhibited
FLT3 = system: FLT3
FLT4 = system: FLT4
FRK = system: FRK
FYN = system: FYN
GAK = system: GAK
GCN2(Kin.Dom.2,S808G) = system: T1, GCN2(Kin.Dom.2,S808G)
T1 construct: gene EIF2AK4
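Also: KINOMEscan scanMAX binding as percent activity remaining versus control; lower means stronger binding.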

Structure (SMILES)	Percent Control (FGFR3)	Percent Control (FGFR4)	Percent Control (FGR)	Percent Control (FLT1)	Percent Control (FLT3(D835H))	Percent Control (FLT3(D835V))	Percent Control (FLT3(D835Y))	Percent Control (FLT3(ITD))	Percent Control (FLT3(ITD,D835V))	Percent Control (FLT3(ITD,F691L))	Percent Control (FLT3(K663Q))	Percent Control (FLT3(N841I))	Percent Control (FLT3(R834Q))	Percent Control (FLT3-autoinhibited)	Percent Control (FLT3)	Percent Control (FLT4)	Percent Control (FRK)	Percent Control (FYN)	Percent Control (GAK)	Percent Control (GCN2(Kin.Dom.2,S808G))
CC(C)COC(=O)c1ccc2c(c1)/C(=C/Nc1ccc(S(N)(=O)=O)cc1)C(=O)N2 [GW416981X]	100%	100%	99%	83%	1.6%	0%	1.1%	3%	0%	0%	42%	11%	18%	45%	42%	100%	100%	98%	40%	96%
CCc1ccc(Oc2nccc(-c3c(-c4ccc(F)cc4)ncn3C3CCNCC3)n2)cc1 [SB-242719]	100%	91%	87%	100%	88%	100%	100%	99%	89%	93%	96%	69%	90%	100%	71%	95%	99%	96%	84%	100%
Cc1cc(O)cc(C)c1/C=C/c1cncc(C(N)=O)c1 [GW435821X]	100%	100%	64%	100%	77%	31%	75%	100%	100%	100%	99%	100%	81%	100%	95%	100%	45%	70%	75%	100%
COc1ccc(COc2ccc(Cc3cnc(N)nc3N)cc2OC)cc1 [GW632580X]	95%	98%	81%	98%	100%	100%	81%	87%	100%	99%	79%	75%	97%	99%	100%	90%	100%	100%	95%	100%
CCn1c(-c2nonc2N)nc2c(C#CC(C)(C)O)nc(OCCNC)cc21.Cl [GSK949675]	100%	100%	100%	100%	43%	83%	30%	100%	100%	22%	100%	100%	78%	100%	100%	75%	100%	100%	100%	89%
COc1ccc2[nH]c3c4[nH]c5ccc(OC)cc5c4c4c(c3c2c1)C(=O)NC4=O [GW296115X]	93%	85%	68%	79%	12%	4%	16%	2.1%	0%	3.6%	9.7%	0%	6.3%	53%	28%	71%	88%	84%	0.3%	74%
COC(=O)Nc1nc2ccc(Oc3ccc(NC(=O)Nc4cc(C(F)(F)F)ccc4F)cc3)cc2s1.Cl [GW693917A]	70%	91%	71%	3%	2.3%	13%	24%	4.3%	83%	44%	1%	89%	11%	65%	2.4%	2.4%	15%	52%	97%	100%
COc1cccc(-n2ncc3c(N/N=C/c4ccncc4)ncnc32)c1 [GW784752X]	100%	100%	72%	100%	22%	4%	48%	67%	10%	55%	75%	36%	77%	85%	76%	100%	100%	75%	48%	65%
CN1CCN(C(=O)c2ccc(NC(=O)Nc3ccc(N(C)c4ccnc(Nc5ccc(CS(C)(=O)=O)cc5)n4)cc3)cc2)CC1.Cl [GW830263A]	100%	100%	57%	0.4%	0.8%	1.2%	5.3%	0.3%	8.9%	6.8%	0%	0%	0%	7.3%	1.5%	2%	80%	98%	18%	100%
COc1ccccc1-c1cc(/C=C2\C(=O)Nc3ncc(Br)cc32)cc(Br)c1O [GW442130X]	100%	100%	100%	100%	86%	73%	40%	100%	92%	100%	100%	85%	87%	100%	100%	96%	100%	93%	83%	79%
Cl.c1ccc(Cc2nc3ccc(Nc4ncnc5ccccc45)cc3[nH]2)cc1 [GR269666A]	100%	100%	100%	100%	100%	83%	97%	100%	100%	100%	90%	100%	100%	86%	72%	100%	100%	100%	100%	100%
NS(=O)(=O)c1ccc(N/N=C2\C(=O)Nc3ccc(-c4cnco4)cc32)cc1 [GW276655]	100%	82%	79%	80%	43%	2.2%	45%	44%	4.3%	18%	79%	70%	42%	61%	100%	67%	81%	81%	70%	89%
Cl.O=C(Nc1ccc(Oc2ccc3[nH]c(NC(=O)c4ccco4)nc3c2)cc1)Nc1cc(C(F)(F)F)ccc1F [GW683134A]	84%	100%	91%	3.2%	0.4%	13%	9.8%	3.7%	96%	39%	0.6%	8.4%	5.6%	92%	1.3%	1.5%	40%	71%	100%	90%
COc1cc2ncnc(Nc3ccc4c(cnn4Cc4ccccc4)c3)c2cc1OC.Cl [GW282449A]	100%	100%	68%	100%	68%	34%	83%	96%	90%	100%	49%	47%	83%	100%	45%	95%	100%	100%	90%	100%
COc1cc(C)c(N(C)C(=O)CN(C)C)cc1Nc1nc(Nc2cccc(F)c2C(N)=O)c2cc[nH]c2n1 [GSK2219385]	78%	96%	100%	96%	85%	76%	91%	82%	88%	100%	100%	93%	100%	100%	91%	100%	100%	100%	56%	100%
COc1ccc2cc(-c3c(-c4ccncc4)nc(-c4ccc(S(C)(=O)=O)cc4C)n3C)ccc2c1 [SB-633825]	76%	85%	63%	100%	79%	74%	99%	100%	80%	81%	93%	96%	95%	100%	92%	54%	76%	78%	59%	100%
CCS(=O)(=O)c1ccc(OC)c(Nc2ncc(-c3cccc(OC)c3)o2)c1 [GW580509X]	44%	100%	41%	54%	0.5%	0%	42%	8.2%	0%	30%	10%	0%	18%	40%	5.9%	13%	39%	48%	38%	82%
COc1ccc2c(-c3ccnc(Nc4cccc(OC(F)(F)F)c4)n3)cnn2n1 [GW810372X]	100%	100%	96%	73%	0%	46%	55%	49%	65%	89%	30%	55%	73%	86%	23%	100%	100%	100%	66%	85%
CC1=C(C(=O)Nc2ccc3[nH]ncc3c2)C(c2ccc3ccccc3c2)CC(=O)N1 (stereo not shown) [GSK270822A]	73%	58%	76%	89%	94%	65%	78%	100%	73%	79%	100%	80%	98%	100%	89%	100%	61%	83%	90%	100%
Cl.O=C(O[C@H]1CN[C@H](C#Cc2cc3ncnc(Nc4ccc5c(cnn5Cc5ccccc5)c4)c3s2)C1)N1CCOCC1 [GSK200398A]	100%	89%	96%	99%	96%	87%	89%	98%	88%	92%	66%	100%	92%	89%	77%	100%	90%	81%	88%	44%
